The nature of assay [1]: binders of probe aFSTL3 on microarray, primary screen, stem cell growth factor project, biochemical, small-molecule microarray, fluorescence 635/667 (AID 1064).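 Note: measures binding of the biotinylated anti-FSTL3 antibody to printed compounds.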 The following applies: higher = more signal.
Assay [2] in a line: binders from COS7 lysate, DM2A8 probe, primary screen, torsin A project, cell lysate, small-molecule microarray, fluorescence 635/667 (AID 1065). The settings on record: higher = more signal, COS7 lysate expressing mutant human TOR1A.
Assay [3] can be described thus: binders of probe aFGF2 on microarray, primary screen, stem cell growth factor project, biochemical, small-molecule microarray, fluorescence 635/667 (AID 1067).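 Note: measures binding of biotinylated aFGF2 protein to printed compounds on slides; z-score merges feature fluorescence and signal-to-noise across triplicate slides.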 The following applies: higher = more signal.
The nature of assay [4]: binders of probe aFGF10 on microarray, primary screen, stem cell growth factor project, biochemical, small-molecule microarray, fluorescence 635/667 (AID 1071).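 Note: score merges 667 nm spot intensity and signal to noise from triplicate slides.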 The following applies: higher = more signal.
For assay [5], the target named is Neurogenic locus notch homolog protein 2 (Homo sapiens) (UniProt Q04721). Put plainly: Notch2 binders on small-molecule microarrays, primary screen, biochemical, small-molecule microarray, 635 nm fluorescence, stem cell growth factors (AID 1073). The following applies: Notch2 binding, higher = more signal.
The target in assay [6] is Pro-neuregulin-1, membrane-bound isoform (Homo sapiens) (UniProt Q02297). The assay can be described thus: NRG1 binders on small-molecule microarrays, primary screen, psychiatric disease protein project, biochemical, small-molecule microarray, fluorescence 635/667 (AID 1075).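 Note: score combines 667 nm spot fluorescence with signal to noise.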 The following applies: NRG1 binding, 635 nm fluorescence, higher = more signal.
Assay [7] concerns Neuregulin-1 EGF-like domain. The assay can be described thus: binders of neuregulin-1 EGF-like domain, primary screen, biochemical, small-molecule microarray, 635 nm fluorescence (AID 1081).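 Note: binding of the protein to compounds printed on small-molecule microarray slides.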 The following applies: small-molecule microarray binding, higher = more signal.
Assay [8] can be described thus: FRG1 promoter luciferase signal modulators, primary screen, FRG1 inhibition for FSHD, cell-based, C2C12 myotubes, firefly/Renilla luciferase, luminescence (AID 1084). The following applies: higher = more signal, called active from +8 up or from −8 down.
Assay [9] is described as follows: binders of probe aFST on microarray, primary screen, stem cell growth factor project, biochemical, small-molecule microarray, fluorescence 635/667 (AID 1086).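 Note: score merges 667 nm fluorescence with signal-to-noise of each printed compound spot.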 The settings on record: higher = more signal.
Assay [10] can be described thus: binders of probe aHhip on microarray, primary screen, stem cell growth factor project, biochemical, small-molecule microarray, fluorescence 635/667 (AID 1087).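 Note: score merges spot fluorescence at 667nm with spot signal to noise ratio.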 The following applies: higher = more signal.

The results in this text go back to PubChem BioAssay.

Calls of active or inactive are those of the source.

Chain of Neurogenic locus notch homolog protein 2 (Homo sapiens) (Q04721 whole entry, looked up, canonical isoform): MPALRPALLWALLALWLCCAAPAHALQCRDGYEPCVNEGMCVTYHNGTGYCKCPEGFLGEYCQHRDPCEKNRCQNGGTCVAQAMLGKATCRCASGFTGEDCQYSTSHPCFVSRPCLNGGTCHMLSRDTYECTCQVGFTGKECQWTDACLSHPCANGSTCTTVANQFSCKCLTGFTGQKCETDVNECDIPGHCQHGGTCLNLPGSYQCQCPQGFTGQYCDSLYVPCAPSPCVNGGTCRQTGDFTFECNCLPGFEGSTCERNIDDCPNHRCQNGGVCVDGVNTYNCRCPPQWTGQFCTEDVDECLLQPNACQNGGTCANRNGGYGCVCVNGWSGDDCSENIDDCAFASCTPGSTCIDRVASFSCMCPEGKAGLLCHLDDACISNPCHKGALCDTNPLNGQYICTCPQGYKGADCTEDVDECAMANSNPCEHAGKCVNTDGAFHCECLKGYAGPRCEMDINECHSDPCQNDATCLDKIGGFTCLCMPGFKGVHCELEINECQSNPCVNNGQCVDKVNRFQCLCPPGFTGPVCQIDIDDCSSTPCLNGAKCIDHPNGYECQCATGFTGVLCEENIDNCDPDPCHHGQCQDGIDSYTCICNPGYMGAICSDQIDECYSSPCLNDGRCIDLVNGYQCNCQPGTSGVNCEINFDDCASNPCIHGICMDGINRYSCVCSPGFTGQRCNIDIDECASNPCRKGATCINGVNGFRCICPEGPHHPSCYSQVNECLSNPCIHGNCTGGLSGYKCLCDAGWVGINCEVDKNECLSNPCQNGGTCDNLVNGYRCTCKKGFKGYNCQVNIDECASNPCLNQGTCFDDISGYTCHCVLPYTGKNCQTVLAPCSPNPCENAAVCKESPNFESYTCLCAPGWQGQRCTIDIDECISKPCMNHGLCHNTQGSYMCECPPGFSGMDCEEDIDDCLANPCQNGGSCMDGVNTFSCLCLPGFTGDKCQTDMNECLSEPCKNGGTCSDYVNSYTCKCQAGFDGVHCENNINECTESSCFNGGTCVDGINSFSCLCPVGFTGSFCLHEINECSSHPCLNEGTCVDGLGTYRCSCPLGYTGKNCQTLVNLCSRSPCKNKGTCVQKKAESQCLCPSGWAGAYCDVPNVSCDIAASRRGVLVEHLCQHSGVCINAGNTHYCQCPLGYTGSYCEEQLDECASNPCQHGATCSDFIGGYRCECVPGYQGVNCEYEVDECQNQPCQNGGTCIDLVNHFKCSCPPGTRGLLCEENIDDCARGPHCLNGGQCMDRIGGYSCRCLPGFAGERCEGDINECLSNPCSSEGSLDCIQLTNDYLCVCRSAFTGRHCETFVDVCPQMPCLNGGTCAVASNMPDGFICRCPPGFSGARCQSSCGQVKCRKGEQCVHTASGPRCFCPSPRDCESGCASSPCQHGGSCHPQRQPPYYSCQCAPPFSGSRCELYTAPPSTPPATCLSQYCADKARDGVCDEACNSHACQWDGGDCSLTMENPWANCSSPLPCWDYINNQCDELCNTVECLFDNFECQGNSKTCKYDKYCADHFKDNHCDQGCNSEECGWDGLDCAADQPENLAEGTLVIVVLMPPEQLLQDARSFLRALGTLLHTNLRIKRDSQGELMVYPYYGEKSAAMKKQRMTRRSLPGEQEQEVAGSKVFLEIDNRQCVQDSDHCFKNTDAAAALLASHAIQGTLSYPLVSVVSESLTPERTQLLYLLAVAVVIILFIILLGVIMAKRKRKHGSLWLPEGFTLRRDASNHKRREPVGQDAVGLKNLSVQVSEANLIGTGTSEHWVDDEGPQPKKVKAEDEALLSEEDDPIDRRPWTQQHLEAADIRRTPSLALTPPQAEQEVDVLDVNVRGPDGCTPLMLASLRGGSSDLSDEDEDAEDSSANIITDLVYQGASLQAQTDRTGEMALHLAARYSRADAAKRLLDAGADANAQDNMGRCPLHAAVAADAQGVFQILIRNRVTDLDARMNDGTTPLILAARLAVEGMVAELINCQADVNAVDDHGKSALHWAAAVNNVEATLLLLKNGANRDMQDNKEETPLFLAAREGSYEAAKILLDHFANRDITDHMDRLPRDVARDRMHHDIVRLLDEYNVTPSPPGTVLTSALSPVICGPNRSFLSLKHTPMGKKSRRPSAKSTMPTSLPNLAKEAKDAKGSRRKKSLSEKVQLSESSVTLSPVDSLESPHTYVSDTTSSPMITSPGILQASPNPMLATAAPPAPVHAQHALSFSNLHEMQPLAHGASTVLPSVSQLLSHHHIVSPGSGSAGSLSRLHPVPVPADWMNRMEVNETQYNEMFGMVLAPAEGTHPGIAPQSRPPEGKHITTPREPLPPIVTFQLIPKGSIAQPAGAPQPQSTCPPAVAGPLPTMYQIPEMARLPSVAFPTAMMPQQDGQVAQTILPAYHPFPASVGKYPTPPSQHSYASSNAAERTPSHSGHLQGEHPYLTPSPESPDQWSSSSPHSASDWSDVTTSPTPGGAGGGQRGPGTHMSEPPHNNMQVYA
Chain of Pro-neuregulin-1, membrane-bound isoform (Homo sapiens) (Q02297 whole entry, looked up, the tested form may be a part, canonical isoform): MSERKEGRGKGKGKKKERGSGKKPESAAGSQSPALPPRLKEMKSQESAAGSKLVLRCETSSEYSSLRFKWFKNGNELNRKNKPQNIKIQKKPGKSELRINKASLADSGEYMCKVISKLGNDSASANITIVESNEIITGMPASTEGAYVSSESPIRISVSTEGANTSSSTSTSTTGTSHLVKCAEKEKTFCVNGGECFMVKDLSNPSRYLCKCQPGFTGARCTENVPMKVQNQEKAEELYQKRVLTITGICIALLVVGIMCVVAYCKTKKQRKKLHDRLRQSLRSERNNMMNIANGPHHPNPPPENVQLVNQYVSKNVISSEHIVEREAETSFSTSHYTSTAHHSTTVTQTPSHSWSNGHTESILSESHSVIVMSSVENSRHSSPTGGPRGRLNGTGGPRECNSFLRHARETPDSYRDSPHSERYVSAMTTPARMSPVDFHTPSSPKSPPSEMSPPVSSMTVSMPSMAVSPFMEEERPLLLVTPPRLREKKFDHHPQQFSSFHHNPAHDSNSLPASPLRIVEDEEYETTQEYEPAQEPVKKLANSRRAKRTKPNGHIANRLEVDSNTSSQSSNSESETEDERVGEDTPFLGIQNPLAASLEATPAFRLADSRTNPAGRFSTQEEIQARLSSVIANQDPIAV

On to `C=C(CCCC)C(=O)CC[C@H](OC(=O)c1cccnc1)c1cccc(OCCO)c1`, for which the composite z-score in assay [1] is 0.17; in assay [2], -0.218; in assay [3] it was -0.157; in assay [4], 0.387; in assay [5], -0.818; in [6], 0.941. In addition, the values for the composite z-score in [7], in assay [9] and in [10] were 0.762, 0.0945 and -0.236, respectively. Further, in assay [8], the z-score is -0.594 (inactive).

As for `COC(=O)c1ccc(C(O)C2C=CC3C(=O)N(c4ccccc4)C(=O)C3N2Nc2ccc(C#N)cc2)o1` (stereo not given), the composite z-score in assay [1] came to 0.042; in assay [2], 0.465; in assay [3] it was 0.0394; in [4] it was 0.865; in [5], 1.33; in [6], 0.665. Besides, the composite z-score in [7] was 1.34; in assay [9], 0.478; in assay [10] it was -0.199. The z-score in assay [8] was 0.447 (inactive).

On to `CC(C)C(O)C1C=CC2C(=O)N(c3ccccc3)C(=O)C2N1Nc1ccc(C#N)cc1` (stereo not given), for which the composite z-score in [1] was found to be 0.946; in assay [2] it was 0.303; in assay [3], 0.238; in assay [4], 1.07; in assay [5] it was 1.7; in assay [6], 1.72. Further, the figures for the composite z-score in [7], in assay [9] and in assay [10] were 1.23, 1.49 and -0.168, respectively. In assay [8], the z-score is 0.596 (inactive).

With `CC(C)c1ccc(NN2C(C(O)c3ccc(N(C)C)cc3)C=CC3C(=O)N(c4ccccc4)C(=O)C32)cc1` (stereo not given), the composite z-score in assay [1] was -0.145; in assay [2], 1.43; in assay [3], 0.0485; in assay [4], 0.405; in assay [5] it was 1.5; in assay [6], 1.88. The composite z-score in assay [7] is 1.12; in assay [9] it was 1.46; in [10], -0.166. Moreover, the z-score in [8] is 2.3 (inactive).

With `COC(=O)c1ccc(C23CC2(C(NP(=O)(c2ccccc2)c2ccccc2)c2ccccc2)C3)cc1` (stereo not given), the composite z-score in assay [1] was 0.741; in assay [2], 0.275; in [3], -0.0009; in assay [4], 0.0592; in assay [5], 1.73; in assay [6], 2.26. Moreover, the composite z-score in [7] worked out at 1.17; in assay [9], 1.73; in assay [10], 0.0596. For the same molecule, the z-score in [8] was -4.52 (inactive).

Turning to `COCC(=C=CC[C@@H](O)c1ccc(CO)o1)CCO`, the composite z-score is -0.403 in [1]; -0.196 in assay [2]; -0.188 in assay [3]; 0.502 in assay [4]; -0.235 in [5]; 0.178 in assay [6]. The composite z-score in assay [7] is -0.149; in assay [9], -0.0032; in assay [10], 0.011. In addition, the z-score in assay [8] is -1.71 (inactive).

On to `COC(=O)[C@@]1(Cc2ccccc2)[C@H]2c3cc(C(=O)N(C)C)n(Cc4cc(C)n(C)n4)c3C[C@H]2CN1C(=O)c1ccccc1`, for which the composite z-score in assay [1] is 0.512; in assay [2], 0.403; in assay [3], -0.221; in assay [4], -0.0117; in assay [5], 1.69; in assay [6], 1.51. For the same molecule, the composite z-score turned out to be 1.27 in [7], 1.51 in assay [9] and 0.628 in assay [10]. In addition, the z-score in assay [8] is 0.0005 (inactive).

For `O=C(O)[C@H]1C[C@H]2C(=O)NCC(=O)N2[C@H]1c1ccc(O)cc1`, the composite z-score was 0.136 in assay [1]; 0.202 in assay [2]; -0.0996 in assay [3]; -0.224 in [4]; -0.424 in assay [5]; -0.235 in assay [6]. Also, the composite z-score in assay [7] was 1.4; in [9], 0.025; in assay [10] it was -0.226. Moreover, the z-score in [8] was 3.81 (inactive).

Consider `O=C/C=C/c1ccc(Cl)cc1`, for which the composite z-score in assay [1] is -0.0244; in [2] it was -0.385; in assay [3], 0.0086; in assay [4] it was 0.439; in assay [5], -0.885; in assay [6], -0.476. Moreover, the composite z-score in assay [7] is 0.651; in [9] it was -0.493; in assay [10], -0.282. Further, in [8], the z-score is -0.678 (inactive).

Consider `COc1ccc(C(=O)Nc2cccc(CN3C(=O)[C@@]4(O[C@@H](CCn5cc(CCO)nn5)[C@H]([Si](C)(C)c5ccc(OC)cc5)[C@H]4C)c4ccccc43)c2)cc1`, for which the composite z-score in [1] was -0.115; in assay [2], 0.485; in assay [3], -0.0381; in assay [4], 0.205; in assay [5] it was 1.12; in assay [6], 1.08. In addition, the results for the composite z-score in assay [7], in assay [9] and in assay [10] were 1.11, 0.407 and -0.0994, respectively. The z-score in assay [8] was -3.09 (inactive).

Consider `O=C1OCCC=C[C@H]2OC34C=CCN(Cc5ccccc5)C(=O)[C@H]3N(CCCO)C(=O)[C@@H]4C12` (stereo not given in full), for which the composite z-score in assay [1] was -0.274; in [2], 0.0519; in assay [3], -0.116; in assay [4], -0.479; in [5], -0.747; in assay [6] it was -0.555. Further, the results for the composite z-score in assay [7], in [9] and in assay [10] were 0.187, -0.327 and -0.0003, respectively. For the same molecule, the z-score in [8] was -0.138 (inactive).

For `O=C1O[C@H](c2ccccc2)[C@H](c2ccccc2)N2[C@H]1[C@@H](C(=O)O)[C@]1(C(=O)Nc3ccc(C#CC4(O)CCCCCC4)cc31)[C@H]2c1ccc(OCCO)cc1`, the composite z-score was -0.133 in assay [1]; -0.337 in assay [2]; 0.0201 in [3]; 0.564 in [4]; 0.263 in assay [5]; 1.85 in assay [6]. Besides, the composite z-score was 1.14 in [7], 1.07 in assay [9] and -0.0994 in assay [10]. Further, the z-score in assay [8] is 1.11 (inactive).

As for `CCCNC(=O)[C@@]1(c2ccc([N+](=O)[O-])cc2)CC(=O)N(CC23CC4CC(CC(C4)C2)C3)[C@@H]1c1ccc(CO)cc1`, the composite z-score in assay [1] is -0.271; in [2], 0.515; in [3] it was 0.0422; in assay [4], 0.303; in [5] it was 0.143; in [6], 0.582. In addition, the composite z-score in [7] was found to be 0.791; in [9], 1.13; in assay [10], 0.358. The z-score in [8] was -1.75 (inactive).
